Reference: the supplement of paper PMC10338343
± gives the standard deviation.

Tested on: MILI (PIWIL2) piRISC loaded with piRNA #1 (26 nt)
Test: pre-steady-state target cleavage rate (min^-1); guide: piRNA #1 5'p-UGAGGUAGUAGGUUGUAUAGUAUCCA; MIWI and MILI are mouse PIWI proteins and EfPiwi is from a freshwater sponge; tags in brackets are library labels; higher = faster piRNA-guided slicing of the target
Details: auxiliary factor: 500 nM mouse GTSF1
Protocol: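 Cleave-'n-Seq: a library of target RNAs (target site embedded in constant flanks, ACAGCATTCCGCGTTAGTGATATCCG... 5' flank; DNA-blocked outside the site) at 0.1 nM was incubated with 1 nM active mouse MILI or MIWI piRISC (synthetic 5'-monophosphorylated piRNA guide) with or without 500 nM mouse GTSF1 at 33 °C for 1 min to 16 h. Uncleaved targets were sequenced and normalised to non-target controls, and the pooled three trials were fitted to a burst-and-steady-state model to give the pre-steady-state cleavage rate (min^-1; k3 is constrained to at most 1e-4). Sequence is the target site only; target names encode pairing extent (gX:gY) and contiguous / 1-mismatch / 2-mismatch / bulge geometry. Fits with R² ≤ 0 are excluded.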

| Sequence | pre-steady-state target cleavage rate |
| --- | --- |
| GGAGUGGAUACUAUACAACCACUACCUCA | 0.00753 ± 0.002 |
| GGAGACCUAUGAUAUGUUCCUACUACCAGA | < 0.0001 |
| GGAGAGGAUACUAUACAACCUACAUGCUCA | 0.00576 ± 0.003 |
| GGAGACCUAUCUAUUCUACCUACUACCUCA | 0.0569 ± 0.0086 |
| GGAGACCUAUGAUUACUACCUACUAGCUCA | 0.0036 ± 0.0032 |
| GGAGACCUAUGAUAUGUUCCUUCUACCUGA | < 0.0001 |
| GGAGACCUAUGAUUACAACCUACUGACCUCA | 0.00605 ± 0.0028 |
| GGAGACCAUACAAUACAACCUACUACCACA | 0.177 ± 0.022 |
| GGAGUGGAUAGUAUACAACCUACAACCUCA | 0.0845 ± 0.011 |
| GGAGACCUUACUAUACUUGCUACUACCUCA | 0.0548 ± 0.0062 |
| GGAGAGGAUACUAUACAACCUACUACCCUCA | 0.11 ± 0.017 |
| GGAGACCUAUGAUUACAUCCUACAACCUCA | 0.00871 ± 0.0027 |
| GGAGACCUUACUAUCAACCUACUACCUCA | 0.0728 ± 0.0079 |
| GGAGACCUAUGAAUACAAGCUACUAGCUCA | 0.00622 ± 0.0027 |
| GGAGACCUAACAAUUCAACCUACUACCUCA | 0.0406 ± 0.013 |
| GGAGACCUAUGUAGUACAACCUACUACCUCA | 0.00758 ± 0.0032 |
| GGAGACCAUGCUAUACAACCUACUACCUCA | 0.145 ± 0.023 |
| GGAGACCUAUGAUAUGAAGCUACUUCCUCA | < 0.0001 |
| GGAGACCUUACUAUACAACCUACUAACCUCA | 0.178 ± 0.018 |
| GGAGACCAUACUAUACAACCAACUACCACA | 0.00384 ± 0.0026 |

| Sequence | pre-steady-state target cleavage rate |
| --- | --- |
| GGAGACCUAUGUAUACAACCUACUACGACA | 0.0279 ± 0.0061 |
| GGAGACCUUACUAUACAACCUACUAGCUCA | 0.145 ± 0.02 |
| GGAGACCUAUGAAUACAUCCUACUACCUGA | 0.00353 ± 0.002 |
| GGAGACCUAUCUAAACAACCUAGUACCUCA | 0.0109 ± 0.0036 |
| GGAGAGGAUACUAUACAACCUAGUACCUCA | 0.00636 ± 0.0033 |
| GGAGACCUAUCUAUACAAGGUACUACCUCA | 0.0563 ± 0.0083 |
| GGAGACGAAACUAUACAACCUACUACCUGA | 0.149 ± 0.039 |
| GGAGACCUAACUAUACAACCUACUACCUCCA | 0.123 ± 0.021 |
| GGAGAGGAUACUAUACAUGCUACUACCUCA | 0.0905 ± 0.01 |
| GGAGACCUAUCUAUACAACCUACAACCUGA | 0.0151 ± 0.0061 |
| GGAGACCAUAGUAUUCAACCUACUACCUCA | 0.11 ± 0.013 |
| GGAGACCUAUGAUAUGUUGCUACUUCCACA | < 0.0001 |
| GGAGAGGAUACUAUAUCAACCUACUACCUCA | 0.107 ± 0.0098 |
| GGAGUGGAUACUAUACAACCUGCUACCUCA | 0.0658 ± 0.0067 |
| GGAGACCUAUCCAUACAACCUACUACCUCA | 0.0836 ± 0.016 |
| GGAGACCAUACUAUACAAGCUUCUACCUCA | 0.036 ± 0.007 |
| GGAGACCAUACUAAACAACGUACUACCUCA | 0.0192 ± 0.003 |
| GGAGACCUAUCUAUACGACCUACUACCUCA | 0.0198 ± 0.0044 |
| GGAGAGGAUUCUAUACAACCUUCUACCUCA | 0.00976 ± 0.0032 |
| GGAGACCUAUGAAUACAACCUACUACCUUA | 0.00551 ± 0.0022 |
